Laboratory results reported in PubChem BioAssay (NCATS).
Records with an inconclusive call do not appear. Entries that show only a call come without a potency. The source made the active and inactive calls. Calls come from the whole dose curve; as a rule, active = well fitted curve in the direction sought with a large enough effect; inconclusive = small, poorly fitted or top-dose-only effect, or another doubt; inactive = no such curve, though single readings can be large; an effect the other way counts as inactive or inconclusive.

Assays:
[1] = target: Voltage-gated inwardly rectifying potassium channel KCNH2 (Homo sapiens) (UniProt Q12809); assay: qHTS Assay for Small Molecule Inhibitors of the Human hERG Channel Activity (AID 588834); conditions: U2OS BacMam hERG, FluxOR thallium flux fluorescence; series mostly up to 46.1 µM;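 note: lower thallium flux fluorescence means stronger hERG block; nearly all actives have a fitted effect of over 50% in size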; note: potency is the fitted concentration of half-maximal effect
Chain of Voltage-gated inwardly rectifying potassium channel KCNH2 (Homo sapiens) (Q12809 whole entry, looked up): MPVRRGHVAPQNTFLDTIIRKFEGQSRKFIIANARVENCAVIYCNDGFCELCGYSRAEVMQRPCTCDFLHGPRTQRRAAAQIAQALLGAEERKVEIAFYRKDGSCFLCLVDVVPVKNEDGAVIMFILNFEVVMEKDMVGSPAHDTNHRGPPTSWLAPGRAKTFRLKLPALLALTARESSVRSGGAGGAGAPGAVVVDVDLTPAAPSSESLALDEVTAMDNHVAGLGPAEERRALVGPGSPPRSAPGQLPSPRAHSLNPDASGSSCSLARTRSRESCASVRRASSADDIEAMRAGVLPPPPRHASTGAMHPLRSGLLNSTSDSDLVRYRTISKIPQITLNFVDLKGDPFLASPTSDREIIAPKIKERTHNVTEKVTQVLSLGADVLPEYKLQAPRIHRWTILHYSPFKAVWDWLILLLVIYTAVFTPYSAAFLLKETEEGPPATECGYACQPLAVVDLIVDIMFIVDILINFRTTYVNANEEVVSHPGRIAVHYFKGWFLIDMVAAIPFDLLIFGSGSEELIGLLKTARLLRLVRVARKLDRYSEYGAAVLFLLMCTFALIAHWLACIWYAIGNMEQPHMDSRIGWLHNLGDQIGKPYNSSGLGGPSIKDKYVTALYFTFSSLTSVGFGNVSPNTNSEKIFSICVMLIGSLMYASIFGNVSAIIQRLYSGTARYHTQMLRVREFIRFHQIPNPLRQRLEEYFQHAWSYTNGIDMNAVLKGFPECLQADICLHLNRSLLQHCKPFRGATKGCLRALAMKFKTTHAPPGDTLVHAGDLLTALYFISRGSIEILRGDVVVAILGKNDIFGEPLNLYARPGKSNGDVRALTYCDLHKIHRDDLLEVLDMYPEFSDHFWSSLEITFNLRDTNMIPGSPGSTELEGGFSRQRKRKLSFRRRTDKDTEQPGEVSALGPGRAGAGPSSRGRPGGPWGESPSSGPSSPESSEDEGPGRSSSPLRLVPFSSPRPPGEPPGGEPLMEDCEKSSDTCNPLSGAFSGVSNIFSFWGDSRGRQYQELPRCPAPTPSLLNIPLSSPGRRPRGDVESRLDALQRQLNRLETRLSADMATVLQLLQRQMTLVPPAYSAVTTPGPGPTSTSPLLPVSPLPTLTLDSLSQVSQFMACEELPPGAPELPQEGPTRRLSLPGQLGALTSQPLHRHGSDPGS
Outline: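 Cells were infected with hERG-BacMam virus for 4 hrs at room temperature, grown overnight, then seeded at 2000/well. After dye loading and roughly 10 min compound treatment, thallium influx was triggered and fluorescence recorded.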

[2] = target: Luciferin 4-monooxygenase (Photinus pyralis) (UniProt P08659); assay: Biochemical firefly luciferase enzyme assay for NPC (AID 624030);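 note: purified P. pyralis luciferase at 10 nM with luciferin and ATP substrate; nearly all actives have a fitted effect of over 70% in size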; conditions: purified P. pyralis luciferase, luminescence, 5 min; series mostly up to 58.6 µM
Chain of Luciferin 4-monooxygenase (Photinus pyralis) (P08659 whole entry, looked up): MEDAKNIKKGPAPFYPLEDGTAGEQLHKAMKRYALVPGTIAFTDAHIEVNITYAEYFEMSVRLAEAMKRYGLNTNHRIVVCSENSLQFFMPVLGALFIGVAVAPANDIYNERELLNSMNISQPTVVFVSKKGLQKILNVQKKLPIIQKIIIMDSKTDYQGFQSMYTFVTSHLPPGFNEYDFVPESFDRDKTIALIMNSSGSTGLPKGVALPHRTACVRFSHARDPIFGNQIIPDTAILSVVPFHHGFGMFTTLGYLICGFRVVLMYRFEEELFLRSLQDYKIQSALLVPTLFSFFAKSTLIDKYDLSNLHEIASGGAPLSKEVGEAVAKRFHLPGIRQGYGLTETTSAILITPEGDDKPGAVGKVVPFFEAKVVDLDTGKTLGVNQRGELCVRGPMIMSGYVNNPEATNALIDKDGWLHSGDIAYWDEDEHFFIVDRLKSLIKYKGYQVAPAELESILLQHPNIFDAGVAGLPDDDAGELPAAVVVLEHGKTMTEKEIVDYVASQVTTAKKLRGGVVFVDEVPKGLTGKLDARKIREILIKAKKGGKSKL
Outline: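 Counter-screen for direct inhibition of the luciferase enzyme by approved-drug library compounds, run at 10 nM enzyme in 50 mM Tris acetate (final). Luminescence was read within 5 min of enzyme-buffer addition and normalized to PTC124 versus DMSO (0%).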

[3] = S16 Schwann cell viability assay (CellTiter-Glo assay) (AID 624031); conditions: S16 rat Schwann cells viability, 24 h; series mostly up to 57.5 µM;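 note: cellular ATP luminescence as a viability measure; nearly all actives have a fitted effect of over 70% in size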
Outline: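 Native S16 rat Schwann cells in DMEM/10% FBS without phenol red were incubated overnight, then exposed to compounds for 24 h at 37 °C/5% CO2. Viability was read as ATP luminescence (CellTiter-Glo), normalized to no-cell wells and DMSO (0%).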

[4] = S16 Schwann cell PMP22 intronic element firefly luciferase assay (AID 624032); conditions: S16 rat Schwann cells, PMP22 element FLuc, 24 h; series mostly up to 57.5 µM; note: nearly all actives have a fitted effect of over 30% in size
Outline: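 Rat S16 Schwann cells stably carrying a PMP22 intronic element-driven Fluc reporter were seeded overnight, then exposed to compounds for 24 h at 37 °C. Luminescence was normalized to PTC124 (positive control) and DMSO (0% activity).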

Row | SMILES | Potency [1] | Potency [2] | outcome [3] | Potency [4]
1 | O=C(O)[C@@H]1[C@H]2C[C@H]3c4[nH]c5ccccc5c4CCN3C[C@@H]2CC[C@@H]1O | inactive | – | – | –
2 | CN1C[C@@H]2C[C@H]1CN2c1cc2c(cc1F)c(=O)c(C(=O)O)cn2C1CC1 | inactive | inactive | – | –
3 | O=C(O)c1ccccc1C(=O)Nc1ccc(S(=O)(=O)Nc2nccs2)cc1 | inactive | inactive | inactive | –
4 | Cc1ccc(S(=O)(=O)NC(=O)NC2CCCCCCC2)cc1 | inactive | inactive | – | –
5 | COc1cc(C(=O)NCCCCCC(=O)O)cc(OC)c1OC | inactive | inactive | – | –
6 | Cc1c(Cn2ccnc2)c2ccccc2n1CCC(=O)O | inactive | inactive | inactive | –
7 | C[C@@H]1O[C@@H](OC[C@H]2O[C@@H](Oc3c(-c4ccc(O)c(O)c4)oc4cc(O)cc(O)c4c3=O)[C@H](O)[C@@H](O)[C@@H]2O)[C@H](O)[C@H](O)[C@H]1O | inactive | inactive | – | –
8 | Cc1ccsc1C(=CCCN1CCC[C@@H](C(=O)O)C1)c1sccc1C | inactive | inactive | inactive | –
9 | CC(=O)NCc1c(I)c(NC(C)=O)c(I)c(C(=O)O)c1I | inactive | inactive | – | –
10 | O=C(NCN1CCOCC1)c1cnccn1 | inactive | inactive | inactive | –
11 | CCCCCCCC(=O)OCC(O)CO (configuration not stated) | inactive | inactive | inactive | –
12 | Cc1cccc(C(=O)O)c1O | inactive | inactive | – | –
13 | O=C(NCC(O)CO)c1c(I)c(C(=O)NCC(O)CO)c(I)c(N(CCO)C(=O)CO)c1I (configuration not stated) | inactive | – | – | –
14 | Cc1ccc(S(=O)(=O)NC(=O)NC2CCCCC2)cc1 | inactive | inactive | – | –
15 | CCCOC(=O)c1ccc(N)cc1 | inactive | inactive | – | –
16 | O=C(O)c1ccc(OCCCOc2ccc(C(=O)O)cc2)cc1 | inactive | inactive | inactive | –

Row | SMILES | Potency [1] | Potency [2] | outcome [3] | Potency [4]
17 | CC(=O)Nc1ccc(OCCOCCOc2ccc(NC(C)=O)cc2)cc1 | inactive | inactive | – | –
18 | CC(=O)Oc1cccc(O)c1 | inactive | inactive | inactive | inactive
19 | C[C@H]1COc2c(C3(N)CC3)c(F)cc3c(=O)c(C(=O)O)cn1c23 | inactive | inactive | – | –
20 | CCCCCOC(=O)Nc1nc(=O)n([C@@H]2O[C@H](C)[C@@H](O)[C@H]2O)cc1F | inactive | – | – | –
21 | Cc1c(C)c2c(c(C)c1OC(=O)c1cccnc1)CC[C@@](C)(CCC[C@H](C)CCC[C@H](C)CCCC(C)C)O2 | inactive | inactive | inactive | –
22 | NS(=O)(=O)c1cc2c(cc1C(F)(F)F)NCNS2(=O)=O | inactive | inactive | inactive | –
23 | Nc1c2c(nc3c1CCC3)CCCC2 | inactive | inactive | inactive | –
24 | CC1CCc2cc(F)cc3c(=O)c(C(=O)O)cn1c23 (configuration not stated) | inactive | inactive | inactive | –
25 | O=C(O)CCCc1ccccc1 | inactive | inactive | inactive | –
26 | O=c1[nH]cnc2nc[nH]c12 | inactive | inactive | inactive | –
27 | COc1nccnc1NS(=O)(=O)c1ccc(N)cc1 | inactive | inactive | inactive | –
28 | CCN(CC)CCOC(=O)C(c1ccccc1)c1ccccc1 | 2000 nM (active) | inactive | inactive | –
29 | NCc1ccc(S(N)(=O)=O)cc1 | inactive | inactive | inactive | –
30 | NNC(=O)CP(=O)(c1ccccc1)c1ccccc1 | inactive | inactive | inactive | –
31 | Cc1ncc(CO)c(CN)c1O | inactive | inactive | inactive | inactive
32 | NCC1CCC(C(=O)Oc2ccc(CCC(=O)O)cc2)CC1 (configuration not stated) | inactive | inactive | inactive | –
